Assay outcomes deposited in PubChem BioAssay by Paczesny and Yang Labs, IUPUI and University of Michigan.
ST2 inh: inhibitors of human ST2 (IL1RL1) binding to IL-33, primary screen, biochemical, AlphaLISA. AlphaLISA ST2-Fc/biotin-IL-33 interaction, 1 h. inhibition, % for hits at 17 µM. actives 2.3% (n = 78,000). AID 1259354, 2018; in the data active = inhibition above about 30%
Target sequence (Q01638 whole entry, looked up): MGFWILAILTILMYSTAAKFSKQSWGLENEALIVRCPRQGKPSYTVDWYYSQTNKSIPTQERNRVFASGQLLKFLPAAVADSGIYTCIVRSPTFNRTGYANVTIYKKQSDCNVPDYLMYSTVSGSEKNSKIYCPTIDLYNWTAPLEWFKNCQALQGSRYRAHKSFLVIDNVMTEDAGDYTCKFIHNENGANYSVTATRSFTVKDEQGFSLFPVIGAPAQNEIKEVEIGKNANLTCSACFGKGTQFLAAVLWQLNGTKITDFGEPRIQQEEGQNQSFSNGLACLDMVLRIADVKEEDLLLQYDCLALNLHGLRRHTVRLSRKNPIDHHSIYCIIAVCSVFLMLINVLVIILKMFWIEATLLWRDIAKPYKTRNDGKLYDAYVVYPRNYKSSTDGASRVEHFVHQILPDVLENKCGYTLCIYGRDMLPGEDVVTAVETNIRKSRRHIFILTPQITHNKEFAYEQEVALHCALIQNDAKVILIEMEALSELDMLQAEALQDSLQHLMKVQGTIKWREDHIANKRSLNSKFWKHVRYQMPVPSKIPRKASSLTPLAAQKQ
Numbers stand for hits; – = inactive; ! = not confirmed by another sample. Shown is part of a subset that was picked to be rich in hits.

SMILES	ST2 inh
O=C(Nc1c2c(nn1-c1ccc(Cl)cc1)CSC2)c1ccc(Br)o1	–
Cc1ccc(Cn2c(CNC(=O)c3ccc(C)cc3)nc3cccnc32)cc1	–
COc1ccccc1-n1nc(C(=O)O)c2ccccc2c1=O	–
Cc1ccccc1CCC1CCCN(C(=O)c2ccccc2-c2ncc[nH]2)C1 (stereo unspecified)	–
O=C(CSc1ccc2nnc(-c3cccnc3)n2n1)N1CCCCC1c1ccc(F)cc1 (stereo unspecified)	–
Cc1ccccc1-c1nc2cc(N=Cc3cc([N+](=O)[O-])c(O)c([N+](=O)[O-])c3O)ccc2o1	–
Cc1ccc2oc(/C=C/c3nc4cc(C)ccc4o3)nc2c1	–
Cc1ccsc1CCNC(=O)c1cc2ccccn2n1	–
O=C(c1ccc2c(c1)N(Cc1c(F)cccc1Cl)C(=O)CS2)N1CCOCC1	–
Cc1ccccc1S(=O)(=O)Cc1ccc(C(=O)NCc2ccc3c(c2)OCO3)o1	–
C=CCOc1ccc(C=Nc2ccc(C)cc2C)c(O)c1	38%
COc1ccc(C2C(C#N)=C(N)Oc3n[nH]c(C)c32)cc1COc1ccccc1C (stereo unspecified)	–
c1nc(NCCc2noc(C3CC3)n2)cc(N2CCCCC2)n1	–
O=C(Nc1nc(-c2cc3ccccc3oc2=O)cs1)c1c(F)cccc1F	–
Cc1ccc2c(c1)c1c3n2CCN(CCC#N)C3CCC1 (stereo unspecified)	–
O=[N+]([O-])c1ccc(CN2C[C@H](O)C[C@H]2c2nc(-c3ccc(OC(F)(F)F)cc3)no2)cc1	–
O=C(Nc1ccc([N+](=O)[O-])cn1)c1cccnc1	–
CCCc1ncncc1C(=O)N1CCc2[nH]nc(-c3ccccc3F)c2C1	–
COc1cccc(/C=C2\CS/C(=C\c3cccc(OC)c3OC)C2=O)c1OC	39%
N=C1S/C(=C\c2ccccc2F)C(=O)N1c1ccc2c(c1)OCO2	–
Cc1nc2c(ccc3nc(NC(=O)c4ccc(C#N)cc4)sc32)s1	35%
CC(=O)Oc1ccc2c(=O)c(Oc3ccccc3)coc2c1C	–
Cc1ccc(S(N)(=O)=O)cc1NC(=O)c1ccc2c(c1)OCO2	–
Cn1c2c(c3cc([N+](=O)[O-])ccc31)CCCC2=O	–
COc1ccc(CN2C[C@H](O)C[C@H]2c2nc(-c3ccc(OC(F)(F)F)cc3)no2)cc1	31%
SMILES	ST2 inh
O=C(Nc1ccc(Br)cc1F)C1CCCC1	–
COc1ccc(CCNc2oc(COc3ccc(Cl)cc3)nc2C#N)cc1	38%
CCNC(=O)O[C@@H]1CO[C@H]2[C@@H]1OC[C@@H]2NC(=O)Nc1cccc(C(F)(F)F)c1	–
Cc1cnc(CN(C)C(=O)[C@@]23CNC[C@@H]2CN(Cc2ccccc2)C3)[nH]1	–
CCN(CC)CCNC(=O)c1ccc2c(c1)N(Cc1ccc(F)cc1Cl)C(=O)CS2	–
Cc1ccc(NC(=O)COc2ccc(Cl)cc2)c([N+](=O)[O-])c1	–
COc1cc(CN2CCN(Cc3ccccc3)CC2)c([N+](=O)[O-])cc1OC	–
CCOc1cc(C(Nc2ccccn2)c2ccc3cccnc3c2O)ccc1O (stereo unspecified)	–
CCOc1ccccc1N=Cc1c(O)n(-c2ccccc2C)c(=O)c2ccccc12	–
Cc1ccc(C(C)NC(=O)c2cn(CCN)nn2)c(C)c1 (stereo unspecified)	–
CCNC(=O)[C@@H]1C[C@H](N)CN1C(=O)Cc1ccccn1	–
COc1ccc(OCCCN2CCCCCC2)cc1	43%
CCc1nc2oc(C(=O)c3ccccc3)c(N)c2c2c1COC(C)(C)C2	40.0%!
Nc1nc(-c2ccc(-c3ccccc3CN3CCOCC3)cc2)cs1	34%
Cn1cnnc1SCC(=O)NC1CC(=O)N(C2CCCCCC2)C1 (stereo unspecified)	–
COCCOC(=O)C1=C(C)NC2=C(C(=O)C(C(=O)OC)C(C)C2)C1c1ccc(N(C)C)cc1 (stereo unspecified)	–
CCCc1nc2oc3c(-c4ccccc4)c(C(=O)O)c(C)nc3c2c2c1COC(C)(C)C2	–
COc1ccc(C2Nc3ccc(Br)cc3-c3nnc(SC)nc3O2)cc1O (stereo unspecified)	–
CCCOC(=O)C1=C(C)NC2=C(C(=O)C(C(=O)OC)C(C)C2)C1c1ccccc1OC(C)C (stereo unspecified)	–
O[C@@H]1CN(Cc2cccn2-c2ccccn2)CC[C@H]1c1ccc2c(c1)OCO2	–
CCOc1ccc(/C=C/C(=O)Nc2ncn[nH]2)cc1OC	–
Oc1cccc2ccc(/C=C/c3cc4c(cc3Cl)OCO4)nc12	32.0%
COc1cc(OC)c([C@H]2NCC[C@@]3(O)CCCC[C@H]23)cc1OC	–
O=S(=O)(c1cccs1)n1nnc2ccccc21	–
O=C1/C(=C/C=C/c2ccco2)CC/C1=C\C=C\c1ccco1	96.0%
COc1ccc(C2C3=C(CCCC3=O)NC3=C2C(=O)c2ccccc23)cc1 (stereo unspecified)	–
Cc1ccc(Nc2cc(C)nc(N3CCN(S(=O)(=O)c4ccc(C)cc4)CC3)n2)cc1	–
